The source made the active and inactive calls. Rule for the calls: active = hit-call score of the fitted dose curve at least 0.9, where 1 is the maximum; inactive = score below 0.9.

A short description of test [1]: ATG_E_Box_CIS: Attagene CIS-FACTORIAL HepG2 Assay for human Enhancer Box (E-box) (AID 2282936). The settings on record: HepG2 E-box cis-reporter transcription, actives raise or lower the signal. The essentials:
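Endogenous transcription factor activity was sensed in human HepG2 liver cells through transfected cis-promoter reporter units. After 24 h of dosing, total RNA was reverse-transcribed and reporter cDNA resolved by capillary electrophoresis.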

Test [2] is described as follows: ATG_M_61_CIS: Attagene CIS-FACTORIAL HepG2 Assay for M61 Transcription Factor (Internal Marker) (AID 2282937). The settings on record: HepG2 Attagene CIS-FACTORIAL M61 internal marker reporter; actives raise or lower the signal. The method in brief:
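This endpoint serves as an internal background control within a multiplexed HepG2 cis-reporter panel. Cells are exposed for 24 h; reporter mRNA is amplified, fluorescently labelled and sized by capillary electrophoresis, with DMSO as negative control.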

Test [3] is described as follows: ATG_EGR_CIS: Attagene CIS-FACTORIAL HepG2 Assay for human Early Growth Response 1 (EGR1) (AID 2282938). As to conditions: HepG2 Attagene CIS-FACTORIAL EGR reporter mRNA; actives raise or lower the signal. The method in brief:
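HepG2, transient MRTU transfection (cis promoters), 24 h compound. RNA → RT (oligo-dT) → PCR → 6-FAM labelling → HpaI cut → CE fluorescence. Bidirectional fit, DMSO baseline.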

The nature of test [4]: ATG_M_19_CIS: Attagene CIS-FACTORIAL HepG2 Assay for M19 Transcription Factor (Internal Marker) (AID 2282939). As to conditions: HepG2 Attagene CIS-FACTORIAL M19 internal marker reporter; actives raise or lower the signal. The method in brief:
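Transfect HepG2 with MRTU reporter library → dose chemical, 24 h → isolate total RNA, reverse-transcribe with oligo(dT) → PCR, 6-FAM label, HpaI cut (2 h, 37 C) → capillary electrophoresis. Bidirectional fit vs DMSO.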

Test [5] can be described thus: ATG_ERE_CIS: Attagene CIS-FACTORIAL HepG2 Assay for Estrogen Response Element (ERE) (AID 2282940). The settings on record: HepG2 ERE cis-reporter, Attagene RNA transcript; actives raise or lower the signal. The method in brief: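 Transient MRTU transfection of human HepG2; cis-element promoters; 24 h dosing; total RNA → RT (oligo dT) → PCR → 6-FAM primer extension → HpaI digest → CE fluorescence. Bidirectional fit, DMSO baseline.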

The nature of test [6]: ATG_Ets_CIS: Attagene CIS-FACTORIAL HepG2 Assay for human Erythroblast Transformation Specific (ETS) (AID 2282941). As to conditions: HepG2 ETS cis-reporter transcription, actives raise or lower the signal. The essentials:
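RT-PCR/capillary electrophoresis fluorescence read-out of reporter mRNA; HepG2 transient multi-reporter transfection; 24 h compound exposure; gain or loss of signal fitted bidirectionally relative to DMSO.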

The target of test [7] is Hepatocyte nuclear factor 3-beta (Homo sapiens) (UniProt Q9Y261). Briefly: ATG_FoxA2_CIS: Attagene CIS-FACTORIAL HepG2 Assay for human Forkhead box A2 (FOXA2) (AID 2282942). As to conditions: HepG2 cis-reporter transcription factor activity, 24 h; actives raise or lower the signal. The essentials: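 Cells: HepG2, transient multiplex reporter transfection. Exposure 24 h. Detection: reporter-specific RT-PCR, fluorescent labelling, restriction digest, capillary electrophoresis. Analysis: bidirectional curve fit, DMSO as negative control.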

Test [8] can be described thus: ATG_FoxO_CIS: Attagene CIS-FACTORIAL HepG2 Assay for human Forkhead box O (FoxO) (AID 2282943). The settings on record: HepG2 Attagene cis-reporter, FoxO element, mRNA; actives raise or lower the signal. The essentials:
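HepG2 cells transiently transfected with cis-promoter-driven multiple reporter transcription units; 24 h after chemical dosing, reporter mRNA quantified by RT-PCR, fluorescent primer extension, HpaI digestion and capillary electrophoresis. Bidirectional fitting versus DMSO baseline.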

Test [9] can be described thus: ATG_GATA_CIS: Attagene CIS-FACTORIAL HepG2 Assay for human GATA Binding Protein (AID 2282944). As to conditions: HepG2 GATA cis-element reporter, Attagene multiplex mRNA; actives raise or lower the signal. The essentials: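 Transient MRTU transfection, HepG2, 24 h compound exposure. Total RNA → oligo(dT) RT → PCR → 6-FAM primer extension → HpaI cut → CE. Bidirectional fit vs DMSO.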

A short description of test [10]: ATG_GLI_CIS: Attagene CIS-FACTORIAL HepG2 Assay for human Zinc Finger Protein GLI1 (AID 2282945). The settings on record: HepG2, Attagene cis-factorial reporter mRNA, GLI element; actives raise or lower the signal. The method in brief: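 HepG2 cells transiently transfected with cis-promoter multiplexed reporter units report endogenous transcription factor activity. After 24 h chemical exposure, reporter mRNA was quantified by RT-PCR, 6-FAM labelling, HpaI digestion and capillary electrophoresis, with bidirectional fitting against DMSO.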

Sequence of Hepatocyte nuclear factor 3-beta (Homo sapiens) (Q9Y261 whole entry, looked up): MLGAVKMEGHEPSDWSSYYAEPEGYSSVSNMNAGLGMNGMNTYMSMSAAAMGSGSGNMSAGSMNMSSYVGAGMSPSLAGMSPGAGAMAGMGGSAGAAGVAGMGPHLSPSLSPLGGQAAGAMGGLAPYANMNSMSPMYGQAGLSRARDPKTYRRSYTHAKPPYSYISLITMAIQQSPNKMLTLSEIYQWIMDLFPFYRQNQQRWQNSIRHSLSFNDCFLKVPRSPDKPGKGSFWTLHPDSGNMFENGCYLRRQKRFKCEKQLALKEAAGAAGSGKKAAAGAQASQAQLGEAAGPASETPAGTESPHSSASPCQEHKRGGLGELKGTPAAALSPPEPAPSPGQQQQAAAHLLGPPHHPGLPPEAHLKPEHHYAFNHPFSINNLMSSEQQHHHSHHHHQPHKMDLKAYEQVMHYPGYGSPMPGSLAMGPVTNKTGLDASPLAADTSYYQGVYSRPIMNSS

Broadly, the AC50 is the concentration at which the activity in the assay is half-maximal. With `COc1ccc(C=O)cc1OC`, the outcome in [1], in [2], in test [3], in test [4], in [6] and in test [7] was inactive. The result in [8], in test [9] and in [10] was inactive. Also, the AC50 in test [5] is 15.2 µM (active).

With `COP(=S)(OC)Oc1c(Cl)cc(C)cc1Cl`, the result in test [1], in test [2], in test [3], in test [4], in [6] and in [7] was inactive. Moreover, the outcome in test [8], in test [9] and in test [10] was inactive. The half-maximal activity concentration (AC50) in test [5] is 9.77 µM (active).

For the compound `CCCCCCCCc1ccc(O)cc1`, the result in test [1], in test [2], in test [3], in test [4], in test [6] and in test [7] was inactive. For the same compound, the call in test [8], in test [9] and in test [10] was inactive.

In the case of `COc1ccc(OC)c(C=O)c1`, the outcome in test [1], in [2], in test [3], in [4], in test [5] and in [6] was inactive. For the same compound, the outcome in test [7], in [8], in test [9] and in test [10] was inactive.

For `CN(C)N=O`, the result in [1], in test [2], in test [3], in [4], in [6] and in test [7] was inactive. Moreover, the compound was called inactive in test [8], in [9] and in test [10].

Turning to `Cc1ccccc1C(=O)Nc1cccc(OC(C)C)c1`, the outcome in test [1], in [2], in [3], in test [4], in [5] and in test [6] was inactive. Further, the compound was called inactive in [7], in test [8], in test [9] and in [10].

On to `C1CCC(NC2CCCCC2)CC1`, for which the result in [1], in test [2], in test [3], in test [4], in test [6] and in [7] was inactive. The compound was classed as inactive in test [8], in test [9] and in [10]. Moreover, in test [5], the AC50 is 28.8 µM (active).

Take `N#CN=C(N)N`: the result in [1], in test [2], in [3], in test [4], in test [5] and in test [6] was inactive. Further, the outcome in [7], in test [8], in test [9] and in test [10] was inactive.

For the compound `O=C/C=C/c1ccccc1`, the result in test [1], in test [2], in [3], in [4], in test [6] and in test [7] was inactive. In addition, the compound was called inactive in test [8], in [9] and in [10]. For the same compound, the AC50 in [5] was 35 µM (active).

Turning to `C=CC(=O)OCCCCCC(C)C`, the result in [1], in [2], in [3], in test [4], in test [5] and in test [6] was inactive. In addition, the outcome in [7], in test [8], in [9] and in test [10] was inactive.

Regarding `Fc1ccc(C2(Cn3cncn3)OC2c2ccccc2Cl)cc1` (stereo not drawn), the result in [1], in [2], in test [3], in test [4], in test [5] and in test [6] was inactive. Moreover, the compound was classed as inactive in test [7], in test [8], in test [9] and in [10].

Regarding `C=C(C)C#N`, the result in test [1], in [2], in test [3], in test [4], in test [5] and in test [6] was inactive. The result in [7], in test [8], in test [9] and in test [10] was inactive.

`O=P(O)(O)CN(CP(=O)(O)O)CP(=O)(O)O`: the result in test [1], in test [2], in test [3], in test [4], in test [5] and in [6] was inactive. Moreover, the compound was classed as inactive in test [7], in [8], in test [9] and in test [10].

`CC(C)CCCCCCOC(=O)c1ccccc1C(=O)OCCCCCCC(C)C`: the result in [1], in test [2], in test [3], in [4], in [5] and in test [6] was inactive. The outcome in test [7], in test [8], in [9] and in [10] was inactive.

As for `Nc1cccc2ccccc12`, in [1], the AC50 was 32.1 µM (active). Also, the result in test [2], in test [3], in test [4], in test [5], in test [6] and in test [7] was inactive. Besides, the call in [8], in test [9] and in test [10] was inactive.

With `Oc1c(I)cc(I)cc1I`, the AC50 was 4.99 µM (active) in test [1], 71.1 µM (active) in test [3], 100 µM (active) in test [8] and 149 µM (active) in [10]. In addition, the compound was called inactive in test [2], in test [4], in [5], in test [6], in test [7] and in test [9].

`COP(=O)(OC)OC`: the result in [1], in [2], in [3], in test [4], in [5] and in [6] was inactive. For the same compound, the compound was classed as inactive in test [7], in test [8], in test [9] and in test [10].

With `CN(C)P(=O)(N(C)C)N(C)C`, the outcome in test [1], in [2], in test [3], in [4], in [5] and in test [6] was inactive. Further, the call in test [7], in [8], in test [9] and in test [10] was inactive.

`CC(C)(C)c1cc(O)ccc1O`: the result in test [1], in test [2], in test [4], in test [5], in test [6] and in test [7] was inactive. Also, the call in [8], in [9] and in [10] was inactive. For the same compound, the half-maximal activity concentration (AC50) in test [3] is 120 µM (active).

Consider `Nc1ccc(Cl)cc1C(=O)c1ccccc1`, for which the result in test [1], in test [2], in [4], in test [5], in test [6] and in test [7] was inactive. The outcome in [8], in test [9] and in test [10] was inactive. Also, the concentration at half-maximal activity (AC50) in test [3] was 26.3 µM (active).
